# Assay results taken from ChEMBL document CHEMBL3988442, “University of Dundee, Small-Polar-MMV Screening Library” (2021).
# In all, about 48,000 compounds went through this assay and about 13,000 (27%) showed an effect of 50% or more. The list shows a part of the results.
# System: Wolbachia pipientis
# Test: Anti-Wolbachia Cell-Based Screen
# Format: functional
# Parameters: scale not given: in the data most compounds retested in dose-response had high values
# Conditions: 5 µM
row,SMILES,Percent Effect
1,CN(C)C(=O)c1nc(CN2C(=O)OC[C@@H]2c2ccccc2)no1,1.255%
2,CCN(CC)C(=O)c1cc(Br)cc(S(=O)(=O)N2CCOCC2)c1F,-12.93%
3,COCC[C@]1(O)CCN(S(=O)(=O)c2ccc(C)cc2OC)C[C@H]1C,-114.9%
4,C=C(C)CN(CC)Cc1nc(C)no1,10.24%
5,Cc1cccc(CN2CCOC(C)(C(=O)N3CCOCC3)C2)n1 (stereo unspecified),111.3%
6,O=C(c1ccc2c(c1)CCC2)N1CC[C@H](O)[C@]2(CCCO2)C1,143.9%
7,O=C(c1ccco1)N1C[C@H]2CCCN(C(=O)c3ccsc3)[C@H]2C1,-8.905%
8,N#Cc1cccnc1N1CCCC(CO)(Cc2cccc(Cl)c2)C1 (stereo unspecified),-4.475%
9,O=C(O)C1(Cc2cc(-c3ccccc3F)no2)CCOCC1,118.9%
10,CC(CNS(=O)(=O)c1cccc(Cl)c1)N1CCN(C)CC1 (stereo unspecified),3.313%
11,COc1ncc(C(=O)N2CCC(c3nc(C)n4ccsc34)CC2)cn1,120.4%
12,CC(=O)N1CCCN(C(=O)c2cnc(OC(C)C)c(Cl)c2)CC1,-53.74%
13,CCOc1ccc(C(=O)N2CCCC2c2c(C)nn(C)c2Cl)cn1 (stereo unspecified),128%
14,CC(C)N1CCC(C(=O)N2CCc3c(nc(CC4CC4)[nH]c3=O)C2)CC1,-3.187%
15,Cc1cc(C)cc(NC(=O)Cc2c(C)nc3c(c2C)c(=O)[nH]n3C)c1,3.943%
16,CN(Cc1cccnc1)C1COC2(CCN(Cc3nccs3)CC2)C1.O=C(O)C(F)(F)F.O=C(O)C(F)(F)F.O=C(O)C(F)(F)F (stereo unspecified),111.1%
17,COc1cccc(NC(=O)N2CCC(O)(C(F)(F)F)C2)c1 (stereo unspecified),-18.52%
18,CCN(CC(C)C#N)C(=O)CNc1ccc(C(N)=O)c(C)c1 (stereo unspecified),94.3%
19,CN(Cc1ccccn1)C(C(=O)O)c1ccc2c(c1)OCO2 (stereo unspecified),99.57%
20,CC(=O)N1C[C@@H](c2ccsc2)[C@@H]2CN(Cc3ccccc3C)CC[C@@H]21,115.6%
21,Cc1nc2ccnn2c(C)c1CCC(=O)N1CCN(C2CC2)CC1,0.559%
22,O=C(CCn1cncn1)NCC1CCS(=O)(=O)C1 (stereo unspecified),0.07359%

row,SMILES,Percent Effect
1,Cn1c(SCC(=O)NC(C)(C#N)C2CC2)nc2ccccc21 (stereo unspecified),-4.187%
2,Cc1cc(C)c2ncn(CC(C)(C)CO)c(=O)c2c1,2.019%
3,O=C1CN(Cc2nnc(-c3ccccc3Br)o2)CCN1,-2.201%
4,COCC1CN(C(=O)COc2ccc(C)cc2)Cc2cn(C)nc21.O=C(O)C(F)(F)F (stereo unspecified),-4.21%
5,CCc1nc(CNCC2(C(N)=O)CCOCC2)cs1,1.973%
6,CCN1CCN(S(=O)(=O)c2c[nH]c(C(C)C)n2)c2ccccc21,-17.2%
7,CCNC(=O)N1CCC(NC(=O)NCCc2cccc(C)c2)C1 (stereo unspecified),-4.75%
8,Cc1cnn(CC2CN(Cc3cccnc3)CCO2)c1 (stereo unspecified),94.04%
9,Cc1cc(=O)n(CC(=O)NC2CCCCC2)c2ccccc12,-8.945%
10,CN(C)CCN1CCO[C@H]2CN(Cc3cnn(C)c3)C[C@H]21.O=C(O)C(F)(F)F.O=C(O)C(F)(F)F.O=C(O)C(F)(F)F,2.67%
11,CC(NS(C)(=O)=O)C(=O)N(C)Cc1csc(-c2ccccc2)n1 (stereo unspecified),-10.17%
12,O=C(O)C(F)(F)F.c1csc(CN2C[C@H](OCC3CCOCC3)[C@H]3COC[C@H]32)n1,78.63%
13,O[C@H]1CCN(CCCOc2ccccc2F)C[C@@]12CCCO2,90.29%
14,O=C(CN1CCS(=O)(=O)CC1)Nc1ccc(N2CCCC2)nc1,0.8889%
15,CCOCCn1c(=O)[nH]c2cc(C(=O)N(C)Cc3nc(C)cs3)ccc21,-23.7%
16,CS(=O)(=O)c1ccc(NC(=O)NCc2ccc3c(c2)CCC3)cn1,2.355%
17,Cc1nc(C2CCN(C(=O)c3ccc(=O)n(C)c3)CC2)c2sccn12,-4.246%
18,CC(=O)N1CCC2(CC1)CC[C@@]1(C(=O)N(C)C)CN(S(C)(=O)=O)C[C@@H]21,-18.69%
19,CCCc1noc(CS(=O)(=O)CC(=O)NC(C)CCC)n1 (stereo unspecified),14.1%
20,COC(=O)c1ccc(/C=C/c2ncc(C(=O)O)s2)cc1,5.854%
21,Cc1cc(C)c(CNC(=O)NCC(c2ccccc2)N(C)C)c(=O)[nH]1 (stereo unspecified),1.646%
22,CC(CO)N(C)C(=O)c1cn(-c2ccc(Br)cc2)cn1 (stereo unspecified),-3.083%

row,SMILES,Percent Effect
1,CC(=O)N1CCC(CCNC(C)c2cc(C)cc(C)c2)CC1 (stereo unspecified),-3.402%
2,NC(=O)CN(C(=O)c1cccc(C(F)(F)F)c1)C1CCCC1,-15.86%
3,COCC1c2nnn(CC3CC3)c2CCN1C(=O)c1sccc1C (stereo unspecified),4.054%
4,Cn1ncc2c1CCCC2NCc1ccc(OCc2cccnc2)cc1 (stereo unspecified),102.9%
5,Cc1ccc(N2CC3(COCCN(Cc4cccnc4)C3)OCC2=O)s1.O=C(O)C(F)(F)F.O=C(O)C(F)(F)F (stereo unspecified),6.598%
6,CCc1noc(C(C)N2CCC(N3CCCC3)CC2)n1 (stereo unspecified),-6.719%
7,Cc1nc2n(n1)CC(NCC(=O)NCCCOC(C)C)CC2 (stereo unspecified),-9.274%
8,CC1CCCCN1c1nc2c(c(=O)[nH]1)CCN(Cc1ccc(O)cc1)C2 (stereo unspecified),108.9%
9,O=C(O)C(F)(F)F.O=C(c1cnccn1)N1CC[C@@H]2CO[C@@H](CN3CCCC3)[C@@H]2C1,-10.73%
10,CCC1=N[C@@]2(CC[C@@H]3CN(CC(C)C)C[C@@H]32)C(=O)N1.O=C(O)C(F)(F)F,-10.58%
11,CCN(Cc1cc(Cl)ccc1OC)Cc1ncnn1CC,0.2011%
12,CN(Cc1ncc(C(C)(C)C)o1)C1CCCN(c2cccnn2)C1 (stereo unspecified),-2.807%
13,CNC(=O)c1cc(-c2ccccc2OC)[nH]n1,118.3%
14,Cc1nc(C)n(CC2CN(c3ncccc3C#N)CCO2)n1 (stereo unspecified),109.9%
15,N#Cc1ccc(OCCNc2cccc(C(=O)N3CCOCC3)c2)cc1,-3.52%
16,CNC(=O)[C@@H]1CN(C(=O)COC)C[C@H]1c1ccnc(N2CCCC2)n1,103.6%
17,Cc1ccc(CN2CC[C@H]3[C@H]2CC(=O)N3c2ccsc2)o1.O=C(O)C(F)(F)F,12.94%
18,COCC(C)NC(=O)CCSc1ccc(F)cc1 (stereo unspecified),4.419%
19,CCCn1nccc1C(=O)N1CCCN(CCCc2ccccc2)CC1,-7.679%
20,Cc1nn(CC(C)C)c(N(C)C)c1CNCCCNS(C)(=O)=O,11.35%
21,Cc1ccccc1SCC(=O)Nn1cnnc1,-2.526%
22,CN(Cc1ccco1)C(=O)CN1CCc2ccccc2C1,-0.07899%
